# Screening data from PubChem.
# PERK inhibitor: human PERK inhibition, primary cell-based screen; Q9NZJ5; CHO PERK-DD fusion, SEAP luminescence translation reporter; inhibition, % at 5.6 µM; actives 0.17% (n = 220,000); AID 1416;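 active means inhibition above the mean inhibition of all tested compounds plus 3 SD, set separately per screening campaign, cut at about 2.9% in these data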;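 further: PERK kinase domain activated by AP20187 dimerizer at 100 nM; 0% = DMSO with dimerizer and 100% = rapamycin at 8.4 µM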
# eIF4H inh: inhibitors of RNA binding by human eIF4H | actives 0.94% (n = 290,000) | Q15056 | inhibition, % at 35 µM | eIF4H fluorescence polarization binding assay;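 further: calls also rest on retests at 20 µM and on dose response follow-up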
# MLLE-PAM2 inh: inhibitors of microRNA-mediated deadenylation, human PABP1 MLLE binding; actives 0.36% (n = 360,000); GST-MLLE / FITC-PAM2 fluorescence polarization; inhibition, % at 20 µM; AID 588489; in the data active means inhibition above about 35%, passing the limit was not always enough;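 further: plate controls were DMSO wells with GST-MLLE for no effect and wells lacking GST-MLLE protein for full effect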
# eIF4E 4G PPI: eIF4E/eIF4G interaction inhibition in translation initiation | TR-FRET eIF4E-eIF4GI(517-606) binding, 2 h | P63073+Q04637 | actives 0.37% (n = 220,000) | inhibition, % at 21.7 µM;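 active means inhibition above about 30%, limit read from the data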;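 further: 0% = full FRET control wells and 100% = background wells lacking eIF4GI fragment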
# PABP polyA inh: PABP-poly(A) binding inhibition | PABP-poly(A) RNA binding, fluorescence polarization | AID 2014 | actives 1% (n = 290,000) | inhibition, % at 35 µM;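 further: calls also rest on retests at 20 µM and on dose response follow-up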
# Starred values were filed as active, the others as inactive; u = inconclusive; x = not tested or not shown; + = active, no number; [ ] = remark or other dose. Only some compounds are listed: those with a hit (about 1.6% of all), similar ones and a draw of the others. Unless noted, how the calls were made is not given here.
SMILES,PERK inhibitor,eIF4H inh,MLLE-PAM2 inh,eIF4E 4G PPI,PABP polyA inh
N#Cc1cc2c(=O)n3ccccc3nc2n(Cc2ccco2)c1=NC(=O)c1ccco1,0.4,u,41.1*,9.2,7.9
COc1cc(OC)c(OC)cc1CNC(=O)c1cc(S(=O)(=O)N2CCOCC2)ccc1F,x,x,-3.7,x,x
CC1(C)CC(Cc2ccc(C(=O)c3ccccc3)cc2)N(C(=O)OC(C)(C)C)N1 (stereo not drawn),x,x,7.0,x,x
O=C(N/N=C/c1cccc(OCc2ccccc2)c1)c1cccs1,-0.7,-11.0,12.8,4.5,-7.8
COc1ccc(C(=O)Nn2cnnc2)cc1OC,0.4,88.7*,0.8,4.6,72.5*
CC(=O)Nc1ccc(N2C(=O)CSC2c2ccc(F)cc2)cc1 (stereo not drawn),0.8,97.8*,5.5,-10.8,72.7*
Cc1ccc(-c2csc3ncnc(OCC(=O)NC(=O)NCc4ccco4)c23)cc1,-0.4,20.6*,1.6,-8.2,50.9
COc1ccccc1CNC(=O)CN1C(=O)c2cccc(N)c2C1=O,x,41.3,27.1,x,12.0
CCOC(=O)c1c(OCC)[nH]c2c1cc(O)c1ccccc12,0.4,72.2*,25.5,4.7,109.1*
NC(=O)C1CCN(C(=O)COc2ccc(Nc3ccccc3)cc2)CC1,1.2,-0.8,11.3,96.4*,-12.4
CN1CCc2c(sc3c2C(=O)NC(c2cccs2)N3)C1 (stereo not drawn),0.2,u,-12.2,-11.8,-0.9
O=C(NCc1ccc(/C=c2\sc3n(c2=O)CCN=3)o1)C(=O)Nc1ccccc1,-0.3,81.6*,x,22.9,-11.4
COC(=O)[C@@H](N)CS,3.0*,-2.2,36.1,2.1,-3.5
N#Cc1cccc(NC(=O)CSc2sc3c(O)cc(=O)[nH]c3c2C#N)c1,x,27.2,-10.2,x,18.0
S=C(Nc1ccc(Nc2ccccc2)cc1)Nc1ccccn1,0.4,-8.0,38.4*,1.2,-4.5
COc1cc2cc(CCCO)oc(=O)c2cc1OC,x,x,3.0,x,x
CCOC(=O)CC(NS(=O)(=O)c1ccc2[nH]cc(C(=O)O)c(=O)c2c1)c1ccc(OCC)c(OC)c1 (stereo not drawn),x,78.7*,-3.6,x,41.1*
CN1/C(=C/C(=O)COC(=O)C2COc3ccccc3O2)C(C)(C)c2ccccc21 (stereo not drawn),x,x,-12.8,x,x
CCC(C)Cn1c(C(C)O)nc2ccccc21 (stereo not drawn),0.2,+,-4.3,-2.8,60.9
Cc1cc(C)c2nc(-c3ccccn3)cc(C(=O)n3cccn3)c2c1,0.3,24.7,-3.9,4.9,61.0*
CCOc1ccc(C=Nc2cccc3ncccc23)cc1,1.2,u,1.8,2.3,-19.0
CCOC(=O)c1cc(-c2ccc(/C=C3/C(=O)NC(=O)C(C#N)=C3C)o2)ccc1Cl,0.9,u,18.4,58.6*[fluorescence artefact?],87.3*
CCNc1nc2[nH]c(=O)c3c(c2s1)OC(N)=C(C#N)C3c1ccc(C)cc1 (stereo not drawn),0.8,u,-7.8,-6.8,80.3*
COc1ccc(C(=O)N=c2c(C#N)cc3c(=O)n4cccc(C)c4nc3n2Cc2ccco2)cc1,-0.1,22.1,x,0.2,34.7
CCOc1ccccc1NC(=O)CSc1nnc(-c2cccnc2)o1,x,x,50.4*,x,x
SMILES,PERK inhibitor,eIF4H inh,MLLE-PAM2 inh,eIF4E 4G PPI,PABP polyA inh
Cc1[nH]n(C2=NCCS2)c(=O)c1N=Nc1ccccc1,1.5,1.3,40.2*,-7.6,10.8
Cc1cc(C)cc(NC2=CC(=O)CC(c3ccco3)C2)c1 (stereo not drawn),0.5,16.5,0.1,-0.6,16.3
O=c1cc(O)n(-c2ccccc2F)c(=S)[nH]1,-0.1,45.8*,-2.0,-1.4,63.7*
CN=C1SC(CC(=O)Nc2cccc(C(F)(F)F)c2)C(=O)N1C (stereo not drawn),0.7,-1.6,-7.6,3.2,-3.7
CCCn1c(SCC(=O)N(CC)CC)nnc1-c1ccncc1,2.6,-4.2,9.8,4.7,-7.3
CC(=O)c1ccc(S(=O)(=O)NCCC(=O)NC(C)c2ccncc2)cc1 (stereo not drawn),x,x,1.2,x,x
COc1ccc(S(=O)(=O)Nc2ccc(O)c(Sc3ncn[nH]3)c2)cc1,-0.3,-6.3,3.9,-5.3,-17.7
CSc1nsc(SCC(=O)N2CCc3ccccc32)n1,-0.8,5.9,7.9,37.8*,7.8
CC(Sc1nnc(C2CC2)n1C1CC1)C(=O)NC1(C#N)CCCCC1 (stereo not drawn),x,x,-5.5,x,x
Cc1ccc2c(c1)N(C)/C(=C/c1cccc[n+]1CCO)S2,x,-1.7,-133.1,x,65.8*
Cc1cc(C)c(C2=CC(=O)C[C@H](c3ccc4c(c3)OCO4)C2)c(C)c1,x,x,-1.3,x,x
